Reference: PubChem BioAssay (NCI)
The panel holds about 79,000 compounds, 15% with a hit somewhere; the sample as a whole holds those more often. Calls of active or inactive are those of the source. No stated cut-off is given here; in the data, active means growth inhibition above about 70%; inactive means the rest.

Key:
[1] = NCI Yeast Anticancer Drug Screen. Data for the rad52 strain (AID 147);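 further: 0% = growth of vehicle-treated control cultures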; details: S. cerevisiae rad52 mutant growth inhibition, hits give high values
Summary of the method: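 Vehicle-treated cultures served as the reference for growth inhibition of compound-exposed yeast bearing a DNA repair mutation.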

[2] = NCI Yeast Anticancer Drug Screen. Data for the wt1 strain (AID 149);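 further: 0% = growth of vehicle-treated wt1 cultures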; details: S. cerevisiae wt1 strain (SPY 50644) growth inhibition, hits give high values
Summary of the method: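 Yeast wt1 strain exposed to compounds; growth inhibition measured relative to vehicle-treated controls.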

[3] = NCI Yeast Anticancer Drug Screen. Data for the mgt1 strain (AID 153); details: S. cerevisiae mgt1 mutant growth inhibition, hits give high values
Summary of the method: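 mgt1 strain exposed; growth vs vehicle control recorded as inhibition.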

[4] = NCI Yeast Anticancer Drug Screen. Data for the rad50 strain (AID 155);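 further: 0% = growth of vehicle-only cultures of the same strain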; details: S. cerevisiae rad50 strain growth inhibition, hits give high values
Summary of the method: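 Yeast carrying a defined DNA repair defect were exposed to test compounds, and growth was compared with vehicle-treated controls to give percent inhibition.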

[5] = NCI Yeast Anticancer Drug Screen. Data for the mec2-1 strain (AID 157); details: S. cerevisiae mec2-1 strain, hits give high values
Summary of the method: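 Vehicle-treated cultures served as reference for growth inhibition of compound-exposed mec2-1 yeast.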

[6] = NCI Yeast Anticancer Drug Screen. Data for the sgs1 mgt1 strain (AID 161);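 further: 0% = growth of cultures given vehicle only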; details: S. cerevisiae sgs1 mgt1 strain, hits give high values
Summary of the method: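 Genetically altered yeast, compound exposure, growth inhibition relative to vehicle.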

[7] = NCI Yeast Anticancer Drug Screen. Data for the CLN2oe strain (AID 163);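 further: 0% = growth of vehicle-only control cultures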; details: S. cerevisiae CLN2oe strain, hits give high values
Summary of the method: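 Inhibition relative to vehicle-treated yeast is reported. Cells: strain with genetic alteration in cell-cycle control, grown with compound.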

[8] = NCI Yeast Anticancer Drug Screen. Data for the cln2 rad14 strain (AID 165);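 further: 0% = growth equal to vehicle treated cultures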; details: S. cerevisiae cln2 rad14 strain, hits give high values
Summary of the method: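 Each compound was tested on cln2 rad14 yeast. Inhibition of growth was calculated against vehicle-exposed controls.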

[9] = NCI Yeast Anticancer Drug Screen. Data for the bub3 strain (AID 167); details: S. cerevisiae bub3 mutant strain, hits give high values
Summary of the method: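 Compounds were applied to a genetically altered yeast strain carrying a cell-cycle control defect. Growth inhibition was scored against vehicle-treated controls.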

[10] = NCI Yeast Anticancer Drug Screen. Data for the wt2 strain (AID 169);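 further: 0% = growth of vehicle-treated yeast cultures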; details: S. cerevisiae wt2 strain growth inhibition, hits give high values
Summary of the method: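 Inhibition of yeast growth was determined after compound treatment, normalised to controls receiving only vehicle.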

[11] = NCI Yeast Anticancer Drug Screen. Data for the mlh1 strain (AID 171);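 further: 0% = growth of vehicle-treated control cultures of the same strain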; details: S. cerevisiae mlh1 strain growth inhibition, hits give high values
Summary of the method: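 Vehicle-normalised growth inhibition of a repair- or checkpoint-altered yeast strain following compound treatment.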

[12] = NCI Yeast Anticancer Drug Screen. Data for the sgs1 strain (AID 173);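 further: 0% = growth of vehicle-only control cultures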; details: S. cerevisiae sgs1 mutant, hits give high values
Summary of the method: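 Screen format: yeast with repair or checkpoint alterations, compound exposure, growth read relative to vehicle.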

[13] = NCI Yeast Anticancer Drug Screen. Data for the mlh1 rad18 strain (AID 175); details: S. cerevisiae mlh1 rad18 strain growth inhibition, hits give high values
Summary of the method: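 Vehicle-treated cultures served as the reference for growth inhibition in a yeast strain carrying DNA damage repair alterations exposed to each compound.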

[14] = NCI Yeast Anticancer Drug Screen. Data for the rad18 strain (AID 177); details: S. cerevisiae rad18 mutant growth inhibition, hits give high values
Summary of the method: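 Test articles were incubated with altered yeast defective in DNA damage repair. Results are given as inhibition of growth versus vehicle.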

[15] = NCI Yeast Anticancer Drug Screen. Data for the rad14 strain (AID 159);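 further: 0% = growth of vehicle-treated control cultures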; details: S. cerevisiae rad14 strain growth inhibition, hits give high values
Summary of the method: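 Yeast cells carrying a defined DNA-repair defect were exposed to compounds, and growth inhibition was calculated relative to vehicle-treated control cultures.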

[16] = at 5.0 µM (retest, dose inferred, filed as 0.5)
[17] = at 50.0 µM (retest, dose inferred, filed as 5.0)

Measured: growth inhibition

O=C(CCCN1CCC2(CC1)CC(=O)N(N1CCCCCC1)C2=O)c1ccc(F)cc1
active: [3]; at 33.0 µM 75% | [3]; at 100.0 µM 89% | [4]; at 50.0 µM 80.8% | [6]; [17] 74% | [6]; at 50.0 µM 84.4% | [7]; at 33.0 µM 71% | [7]; at 100.0 µM 79% | [8]; [17] 82% | [8]; at 50.0 µM 72% | [9]; at 50.0 µM 73.3% | [12]; at 33.0 µM 73% | [12]; at 100.0 µM 77% | [13]; at 50.0 µM 76%
inactive: [1]; at 1.2 µM 23% | [1]; at 3.7 µM 34% | [1]; at 11.0 µM 46% | [1]; at 33.0 µM 53% | [1]; at 100.0 µM 65% | [2]; at 1.2 µM 11% | [2]; at 3.7 µM 24% | [2]; at 11.0 µM 25% | [2]; at 33.0 µM 34% | [2]; at 100.0 µM 41% | [3]; at 1.2 µM 32% | [3]; at 3.7 µM 45% | [3]; at 11.0 µM 67% | [4]; at 1.2 µM 29% | [4]; at 3.7 µM 26% | [4]; [16] 14% | [4]; at 11.0 µM 33% | [4]; at 33.0 µM 49% | [4]; [17] 46% | [4]; at 100.0 µM 61% | [5]; at 1.2 µM 25% | [5]; at 3.7 µM 28% | [5]; [16] 13% | [5]; at 11.0 µM 31% | [5]; at 33.0 µM 40% | [5]; [17] 41% | [5]; at 50.0 µM 45.8% | [5]; at 100.0 µM 45% | [6]; [16] 45% | [7]; at 1.2 µM 49% | [7]; at 3.7 µM 45% | [7]; at 11.0 µM 58% | [8]; [16] 63% | [9]; at 1.2 µM 40% | [9]; at 3.7 µM 41% | [9]; [16] 36% | [9]; at 11.0 µM 51% | [9]; at 33.0 µM 61% | [9]; [17] 41% | [9]; at 100.0 µM 66% | [10]; at 1.2 µM 20% | [10]; at 3.7 µM 32% | [10]; at 11.0 µM 41% | [10]; at 33.0 µM 53% | [10]; at 100.0 µM 68% | [11]; at 1.2 µM 25% | [11]; at 3.7 µM 30% | [11]; at 11.0 µM 41% | [11]; at 33.0 µM 52% | [11]; at 100.0 µM 63% | [12]; at 1.2 µM 43% | [12]; at 3.7 µM 45% | [12]; at 11.0 µM 65% | [13]; [16] 25% | [13]; [17] 56% | [14]; at 1.2 µM 29% | [14]; at 3.7 µM 49% | [14]; at 11.0 µM 57% | [14]; at 33.0 µM 66% | [14]; at 100.0 µM 65%

Cc1ccc2ccc(O)cc2c1
active: [1]; at 100.0 µM 80% | [2]; at 100.0 µM 71% | [4]; at 100.0 µM 92% | [5]; [17] 95% | [6]; at 50.0 µM 80.1% | [7]; at 100.0 µM 83% | [8]; at 50.0 µM 82% | [9]; at 50.0 µM 86.7% | [9]; at 100.0 µM 88%
inactive: [1]; at 1.2 µM -31% | [1]; at 3.7 µM -35% | [1]; at 11.0 µM -30% | [1]; at 33.0 µM -31% | [2]; at 1.2 µM -22% | [2]; at 3.7 µM -16% | [2]; at 11.0 µM -19% | [2]; at 33.0 µM -11% | [3]; at 1.2 µM -25% | [3]; at 3.7 µM -19% | [3]; at 11.0 µM -22% | [3]; at 33.0 µM -21% | [3]; at 100.0 µM 50% | [4]; at 1.2 µM -23% | [4]; at 3.7 µM -28% | [4]; [16] -9% | [4]; at 11.0 µM -38% | [4]; at 33.0 µM -11% | [4]; [17] 33% | [4]; at 50.0 µM 58.2% | [5]; at 1.2 µM -37% | [5]; at 3.7 µM -33% | [5]; [16] -10% | [5]; at 11.0 µM -32% | [5]; at 33.0 µM -42% | [5]; at 50.0 µM 1.85% | [5]; at 100.0 µM 50% | [15]; at 1.2 µM -18% | [15]; at 3.7 µM -20% | [15]; at 11.0 µM -23% | [15]; at 33.0 µM -25% | [15]; at 100.0 µM 56% | [6]; [16] 5% | [6]; [17] 43% | [7]; at 1.2 µM -10% | [7]; at 3.7 µM -13% | [7]; at 11.0 µM -9% | [7]; at 33.0 µM -17% | [8]; [16] 4% | [8]; [17] 53% | [9]; at 1.2 µM 4% | [9]; at 3.7 µM 10% | [9]; [16] 4% | [9]; at 11.0 µM 14% | [9]; at 33.0 µM 14% | [9]; [17] 23% | [10]; at 1.2 µM -18% | [10]; at 3.7 µM -19% | [10]; at 11.0 µM -21% | [10]; at 33.0 µM -20% | [10]; at 100.0 µM 56% | [11]; at 1.2 µM -9% | [11]; at 3.7 µM -19% | [11]; at 11.0 µM -27% | [11]; at 33.0 µM -24% | [11]; at 100.0 µM 68% | [12]; at 1.2 µM -24% | [12]; at 3.7 µM -14% | [12]; at 11.0 µM -38% | [12]; at 33.0 µM -19% | [12]; at 100.0 µM 32% | [13]; [16] -33% | [13]; [17] 63% | [13]; at 50.0 µM 48.5% | [14]; at 1.2 µM -21% | [14]; at 3.7 µM -32% | [14]; at 11.0 µM -22% | [14]; at 33.0 µM -23% | [14]; at 100.0 µM 69%
